In PubChem BioAssay (NCATS) one finds Potency and activity change, negative = inhibition data, which are given here for 37 molecules.

Results filed as inconclusive are left out. Where a call stands in place of a potency, no number is given. A number with no mark means an inactive call. Active and inactive are the calls of the source. Calls follow the shape of the dose curve; as a rule, active = well fitted curve in the direction sought with a large enough effect; inconclusive = small, poorly fitted or top-dose-only effect, or another doubt; inactive = no such curve, though single readings can be large; an effect the other way counts as inactive or inconclusive.

Experiment [1] deals with Zika virus NS2B-NS3 protease (unlinked). Description: Optimization of GU AMC qHTS for Zika virus inhibitors: Unlinked NS2B-NS3 protease assay (AID 1347151). Also: nearly all actives have a fitted effect of over 80% in size. Also: potency is read from the fitted curve at half-maximal effect. As to activity change, negative = inhibition: series mostly up to about 52 µM. The essentials: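 In this qHTS, compounds acted on 25 nM unlinked Zika NS2B–NS3 in pH 8.0 Tris/Tween buffer. Cleavage of an AMC peptide ran 15 min at room temperature, to about 20% conversion.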
In experiment [2] the test system is Zika virus NS2B-NS3 protease. Description: Primary screen GU AMC qHTS for Zika virus inhibitors (AID 1347154). Also: nearly all actives have a fitted effect of over 70% in size. Also: potency is read from the fitted curve at half-maximal effect. The essentials: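 Unlinked Zika NS2B hydrophilic domain/NS3 protease domain noncovalent complex (25 nM final) in 10 mM Tris-HCl pH 8.0, 0.01% Tween 20, with AMC peptide substrate. Fluorescence (ex 340, em 450 nm) change over 15 min, room temperature; percent inhibition fitted to 4-parameter Hill equation.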
A general note: qHTS replaces the single test concentration by a dilution series.

The nature of experiment [3]: Confirmatory screen GU Rhodamine qHTS for Zika virus inhibitors qHTS (AID 1347157). Also: potency is read from the fitted curve at half-maximal effect; nearly all actives have a fitted effect of over 70% in size. The gist of the method:
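Unlinked NS2B/NS3, 25 nM; Rhod110 peptide, 1.5 microM; compounds, up to 114 microM. Reaction run 15 min at RT in 10 mM Tris-HCl pH 8.0, 0.01% Tween 20; kinetic fluorescence change fitted with a 4-parameter Hill model.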

A short description of experiment [4]: ZIKV-mCherry secondary qHTS for Zika virus inhibitors (AID 1347158). Also: potency is read from the fitted curve at half-maximal effect. Conditions: Vero cells, ZIKV-mCherry infection imaging, 48-72 h. The gist of the method:
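After overnight seeding at 37 °C, Vero cells receive compound and then ZIKV-mCherry (MOI 1). Following 48-72 h infection, cells are fixed, counterstained with Hoechst, and imaged; percent infected cells is derived from an mCherry intensity cut-off of 450 RFU.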

Experiment [5] in a line: Confirmatory screen NINDS Rhodamine qHTS for Zika virus inhibitors (AID 1347161). Also: potency is read from the fitted curve at half-maximal effect; nearly all actives have a fitted effect of over 60% in size. The essentials:
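Purified linked NS2B-NS3 protease (NS2B hydrophilic domain joined to NS3 protease by flexible linker), 25 nM in 10 mM Tris-HCl pH 8.0, 0.01% Tween 20. Compounds titrated, 15 min preincubation at room temperature; 1.5 microM Rhodamine110 substrate, FITC fluorescence change over 15 min.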

Experiment [6] concerns Zika virus NS2B-NS3 protease (linked). In words: 384 well plate NINDS AMC confirmatory qHTS for Zika virus inhibitors (AID 1347163). Also: potency is read from the fitted curve at half-maximal effect; nearly all actives have a fitted effect of over 50% in size. Conditions: Recombinant NS2B-NS3 protease, Ac-VKTGKR-AMC fluorescence. The essentials:
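Linked protease 5/30/60 nM final; cpds up to 1 mM final, ~15 min preinc. Substrate Ac-VKTGKR-AMC 30 microM final. RT, dark, 25 min; FI ex 355/em 460; normalized to no-enzyme/no-inhibitor ctrls.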

For experiment [7], the system named is Zika virus NS2B-NS3 protease (linked construct). Description: Primary screen NINDS Rhodamine qHTS for Zika virus inhibitors (AID 1347160). Also: nearly all actives have a fitted effect of over 55% in size. The essentials:
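Kinetic fluorescence (Ex 480 nm, Em 540 nm) over 15 min with 1.5 microM Rhodamine110 peptide and 25 nM linked protease.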

The subject of experiment [8] is Zika virus NS2B-NS3 protease (unlinked complex). In words: Primary screen GU Rhodamine qHTS for Zika virus inhibitors: Unlinked NS2B-NS3 protease assay (AID 1347159). Also: nearly all actives have a fitted effect of over 60% in size. The essentials:
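A qHTS format was used, with compound concentrations ranging up to 114 microM. Each compound was preincubated with 25 nM NS2B-NS3 protease, and the substrate was then added at 1.5 microM. Curves were fitted with a 4-parameter Hill model.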

Experiment [9] relates to Zika virus NS2B-NS3 protease (linked construct). In words: Confirmatory screen NINDS AMC qHTS for Zika virus inhibitors (AID 1347152). Also: potency is read from the fitted curve at half-maximal effect; nearly all actives have a fitted effect of over 70% in size. The gist of the method:
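Concentration-response confirmation used the NINDS linked protease (NS2B hydrophilic domain joined to NS3 protease domain), 1 nM, with a 15-min compound preincubation. Substrate, Nle-KRR-AMC at 10 microM, was read by UV fluorescence before and after 15 min.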

Experiment [10] concerns Zika virus NS2B-NS3 protease (unlinked complex). In words: Confirmatory screen GU AMC qHTS for Zika virus inhibitors (AID 1347153).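 Also: enzyme at 25 nM with substrate at 10 µM below its Km of 18.3 µM; potency is read from the fitted curve at half-maximal effect; nearly all actives have a fitted effect of over 70% in size.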 The gist of the method: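 Fluorescence change (ex 340/em 450 nm) over 15 min, ~20% substrate conversion, normalized to no-inhibitor and no-enzyme controls, then Hill-fitted. Unlinked protease at 25 nM; AMC peptide 10 µM.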

Turning to `Cc1[nH]c2ccc(O)cc2c1CCN`, the Potency entry in [1] and in experiment [2] was “inactive” in each case. Turning to `CC(N)Cc1c[nH]c2ccc(OCc3cccs3)cc12` (stereo not drawn), the Potency entry in experiment [1] and in experiment [2] was “inactive” each time. Consider `CC(=O)c1c(O)c(C)c(O)c(Cc2c(O)c3c(c(C(=O)/C=C/c4ccccc4)c2O)OC(C)(C)C=C3)c1O`, for which the Potency is 11.9 µM (active) in experiment [1]; 5.62 µM (active) in [3]; 3.55 µM (active) in experiment [4]; 17.8 µM (active) in [5]; 63.1 µM (active) in experiment [6]. For the same molecule, in experiment [2], the Potency entry was “inactive”. For `COc1ccc2[nH]cc(CCN)c2c1`, the Potency entry in [1], in [2] and in experiment [7] was “inactive” throughout. For `CCNC(=O)[C@H]1O[C@@H](n2cnc3c(N)ncnc32)[C@H](O)[C@@H]1O`, the Potency entry in experiment [1] and in [2] was “inactive” each time. Turning to `CN1CCC[C@@H]1Cc1c[nH]c2ccc(Nc3ncccc3[N+](=O)[O-])cc12`, the Potency result in experiment [1] and in [8] was “inactive” each time. `CN1CCC(c2c[nH]c3ccc(O)cc23)CC1`: the Potency result in [1] and in experiment [2] was “inactive” in each case.

In the case of `CC(C)(C)c1cc(C=C(C#N)C#N)cc(C(C)(C)C)c1O`, in experiment [1], the Potency was 10.6 µM (active). Also, in experiment [2], the Potency entry is “inactive”. For `c1ccc2c(c1)[I+]c1ccccc1-2`, the Potency result in experiment [1] and in [2] was “inactive” each time. `CCCN(CCC)[C@@H]1CCc2cccc(O)c2C1`: the Potency entry in [1] and in experiment [2] was “inactive” in each case. In the case of `c1ccc2c(N3CCNCC3)cccc2c1`, the Potency in experiment [1] was 26.7 µM (active). The Potency entry in experiment [2] was “inactive”. The like results for `CN1CC[C@@]2(C)c3cc(OC(=O)Nc4ccccc4)ccc3N(C)[C@@H]12` were, in that order, “inactive” and “inactive”. The like results for `NCC(CP(=O)(O)O)c1ccc(Cl)cc1` (stereo not drawn) were, in that order, “inactive” and “inactive”. Turning to `CCCN(CCC)C1CCc2cccc(O)c2C1` (stereo not drawn), the Potency entry in experiment [1] and in experiment [2] was “inactive” throughout. Consider `CO[C@H]1CC=C2CCN3CCC4=C(CC(=O)OC4)[C@]23C1`, for which the Potency entry in experiment [1] and in [2] was “inactive” each time. Take `CCCN(CCC)C1Cc2cc(OC)c(OC)cc2C1`: the Potency result in experiment [1] and in experiment [2] was “inactive” each time. For `C[N+]1(C)CCN(c2ccccc2)CC1`, the Potency entry in experiment [1] and in experiment [2] was “inactive” throughout. For `CP(=O)(O)C1=CCNCC1`, the Potency result in experiment [1] and in experiment [2] was “inactive” throughout.

As to `NC(C(=O)O)c1cc(=O)[nH]o1` (stereo not drawn), the Potency entry in experiment [1] and in experiment [2] was “inactive” each time.

`O=c1ccc2[nH]cc(C3=CCNCC3)c2[nH]1`: the Potency is 37.7 µM (active) in [1]; 24.1 µM (active) in [9]; 24.1 µM (active) in experiment [10]; 26.7 µM (active) in experiment [2]; 44.1 µM (active) in experiment [5].

For the molecule `CC(N)Cc1c[nH]c2ccc(O)cc12` (stereo not drawn), the Potency result in [1] and in experiment [2] was “inactive” in each case. As for `CCN1CC2(COC)C3[C@@H](OC)C4C1C3(C1C[C@]3(O)[C@H](OC(=O)c5ccccc5)C1[C@]4(OC(C)=O)[C@@H](O)[C@@H]3OC)[C@H](OC)C[C@H]2O` (stereo partly drawn), the Potency result in experiment [7] is “inactive”. Turning to `COc1cc(C)[nH]c(=O)c1CNC(=O)c1c(C)n([C@H](C)C2CCOCC2)c2ccccc12`, the Potency result in experiment [8] and in experiment [7] was “inactive” each time.

`C[C@@H]1C(=O)O[C@H]2[C@H](O)[C@@]34[C@@H]5OC(=O)[C@@]3(O[C@@H]3OC(=O)[C@@H](O)[C@@]34[C@H](C(C)(C)C)[C@H]5O)[C@@]12O`: the Potency entry in [8] is “inactive”. Same read-out and setting: next, `CC1=C2C[C@H]3[C@@H](CC=C4C[C@@H](O)CC[C@@]43C)[C@@H]2CC[C@]12O[C@@H]1C[C@H](C)CN[C@H]1[C@H]2C`: “inactive”. As for `COC(=O)N1CCN(C(=O)Cc2ccc(Cl)c(Cl)c2)[C@@H](CN2CCCC2)C1`, the Potency result in [8] and in experiment [7] was “inactive” in each case. `Oc1ccc2c3c1O[C@H]1[C@H](N(CCCl)CCCl)CC[C@@]4(O)[C@@H](C2)N(CC2CC2)CC[C@]314`: the activity change, negative = inhibition in experiment [8] is -3.74% [at 19.1 µM].

On to `C=C[C@H]1[C@H](O[C@@H]2O[C@H](CO)[C@@H](O)[C@H](O)[C@H]2O)OC=C2C(=O)OCC[C@H]21`, for which the Potency result in [8] and in [7] was “inactive” in each case. For the molecule `Clc1ccc(OCC2=NCCN2)cc1Cl`, the Potency entry in experiment [8] and in experiment [7] was “inactive” throughout. Consider `COC(=O)C1(C)CCC(=O)C2(C)c3c(O)cc(C(C)C)cc3C(O)C(OC(C)=O)C12` (stereo not drawn), for which the Potency result in experiment [8] is “inactive”. Turning to `O=C1C[C@@H]2OCC=C3CN4CC[C@]56c7ccccc7N1[C@H]5[C@H]2[C@H]3C[C@H]46`, the Potency entry in experiment [8] and in [7] was “inactive” each time. Turning to `CC[C@H]1CN2CC[C@H]1C[C@@H]2[C@@H](O)c1ccnc2ccc(OC)cc12`, the Potency entry in experiment [8] was “inactive”. On the same count and under the same terms, next, `C/C=C(\C)C(=O)OC1CC2C(CC=C3CC(OC4CC(OC)C(OC5CC(OC)C(OC6OC(C)C(OC7OC(CO)C(O)C(O)C7O)C(OC)C6O)C(C)O5)C(C)O4)CCC32C)C2(O)CCC(C(C)=O)C12C` (stereo not drawn): “inactive”. As for `CC(N)Cc1c[nH]c2ccccc12` (stereo not drawn), the Potency entry in [8] and in experiment [7] was “inactive” in each case. On to `Cc1c(Cl)cccc1S(=O)(=O)Nc1nc(CC(=O)N2CCN(C)CC2)cs1`, for which the Potency entry in experiment [8] is “inactive”. Same read-out and setting: next, `CO[C@H]1[C@H](O)[C@H](O[C@H]2CC[C@]3(C)C4CC[C@]5(C)[C@H](C6=CC(=O)OC6)CC[C@]5(O)C4CC[C@@H]3C2)O[C@@H](C)[C@@H]1O` (stereo partly drawn): “inactive”.

Consider `COC(=O)C1(C)CCC(O)C2(C)c3c(O)cc(C(C)C)cc3C(O)C(OC(C)=O)C12` (stereo not drawn), for which the Potency result in experiment [8] and in experiment [7] was “inactive” throughout.
